Measurements published in the supplement of paper PMC11732987, “Enantioselective OTUD7B fragment discovery through chemoproteomics screening and high-throughput optimisation” (Communications Chemistry, 2025).

Legend:
Test in all cases: log2 ratio of Biotin-Ahx-Ub-VS probe labelling (fragment/DMSO); higher = less target engagement (more negative = stronger competition), active = hit call of the paper (q ≤ 0.05, log2 ratio ≤ -1)
Settings in all cases: compound concentration: 200 uM; treatment time: 3 h
[1] = biological target: T1, OTUD6B (UniProt Q8N6M0)
T1 sequence (whole entry): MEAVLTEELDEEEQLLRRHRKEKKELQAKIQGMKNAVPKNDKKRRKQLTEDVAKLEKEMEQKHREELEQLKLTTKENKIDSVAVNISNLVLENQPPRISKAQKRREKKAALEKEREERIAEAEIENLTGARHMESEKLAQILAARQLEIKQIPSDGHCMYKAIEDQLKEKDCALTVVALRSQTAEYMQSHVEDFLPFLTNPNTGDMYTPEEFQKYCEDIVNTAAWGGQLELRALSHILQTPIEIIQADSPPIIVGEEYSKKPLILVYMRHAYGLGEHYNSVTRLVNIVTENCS
How it was run: (§1)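 Global-median-normalised Spectronaut label-free quantities were compared by unpaired t-test, and values are average log2 ratios of fragment over vehicle. Only proteins with ≥2 unique peptides were used. HEK293T lysate (495 µg per sample) was treated in triplicate with fragment at 200 µM or vehicle for 3 h and then with Biotin-Ahx-Ub-VS at 0.5 µM final for 1 h. Labelled DUBs were then NeutrAvidin-enriched, digested with LysC and trypsin, and run by diaPASEF LC-MS/MS.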

[2] = biological target: T2, OTUD7B (UniProt Q6GQQ9)
T2 sequence (whole entry): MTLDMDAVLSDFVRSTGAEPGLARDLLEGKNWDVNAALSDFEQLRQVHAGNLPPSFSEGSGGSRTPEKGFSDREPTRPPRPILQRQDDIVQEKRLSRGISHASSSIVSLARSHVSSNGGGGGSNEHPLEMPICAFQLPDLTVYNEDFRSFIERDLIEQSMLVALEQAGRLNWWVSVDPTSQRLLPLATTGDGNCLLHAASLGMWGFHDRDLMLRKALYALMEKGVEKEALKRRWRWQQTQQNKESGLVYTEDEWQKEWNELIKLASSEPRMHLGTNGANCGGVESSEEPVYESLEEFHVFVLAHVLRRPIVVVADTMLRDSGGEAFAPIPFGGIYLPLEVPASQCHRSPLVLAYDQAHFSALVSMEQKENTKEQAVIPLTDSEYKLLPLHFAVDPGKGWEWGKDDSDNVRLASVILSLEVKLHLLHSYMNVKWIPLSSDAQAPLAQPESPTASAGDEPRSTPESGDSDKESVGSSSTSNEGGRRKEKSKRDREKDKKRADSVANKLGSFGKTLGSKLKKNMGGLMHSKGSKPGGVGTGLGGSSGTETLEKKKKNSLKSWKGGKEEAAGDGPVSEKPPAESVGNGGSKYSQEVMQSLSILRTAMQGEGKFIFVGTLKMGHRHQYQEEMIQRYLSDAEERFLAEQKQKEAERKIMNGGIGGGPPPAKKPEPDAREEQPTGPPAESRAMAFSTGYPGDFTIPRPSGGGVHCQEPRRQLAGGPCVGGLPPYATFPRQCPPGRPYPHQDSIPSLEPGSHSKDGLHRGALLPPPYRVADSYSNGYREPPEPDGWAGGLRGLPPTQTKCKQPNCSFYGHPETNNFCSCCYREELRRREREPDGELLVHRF
How it was run: as §1

[3] = biological target: PRPF8 (UniProt Q6P2Q9)
How it was run: as §1

[4] = biological target: T3, PSMD7 (UniProt P51665)
T3 sequence (whole entry): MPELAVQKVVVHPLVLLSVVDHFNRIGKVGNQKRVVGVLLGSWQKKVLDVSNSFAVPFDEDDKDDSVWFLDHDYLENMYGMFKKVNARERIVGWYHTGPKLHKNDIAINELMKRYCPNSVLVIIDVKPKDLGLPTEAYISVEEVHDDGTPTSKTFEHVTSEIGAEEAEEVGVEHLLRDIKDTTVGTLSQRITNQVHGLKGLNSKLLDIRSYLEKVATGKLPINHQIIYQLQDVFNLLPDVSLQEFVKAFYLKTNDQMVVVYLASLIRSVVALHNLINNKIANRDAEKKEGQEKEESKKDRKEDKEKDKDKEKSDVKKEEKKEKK
How it was run: as §1

[5] = biological target: UCHL1 (UniProt P09936)
How it was run: as §1

[6] = biological target: T4, UCHL3 (UniProt P15374)
T4 sequence (whole entry): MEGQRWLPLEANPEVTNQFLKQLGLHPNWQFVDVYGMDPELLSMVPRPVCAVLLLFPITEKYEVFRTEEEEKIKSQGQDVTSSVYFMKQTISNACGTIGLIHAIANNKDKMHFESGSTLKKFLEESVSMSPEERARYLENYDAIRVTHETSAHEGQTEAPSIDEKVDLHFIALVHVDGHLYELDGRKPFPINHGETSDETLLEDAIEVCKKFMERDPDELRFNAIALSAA
How it was run: as §1

[7] = biological target: T5, UCHL5 (UniProt Q9Y5K5)
T5 sequence (whole entry): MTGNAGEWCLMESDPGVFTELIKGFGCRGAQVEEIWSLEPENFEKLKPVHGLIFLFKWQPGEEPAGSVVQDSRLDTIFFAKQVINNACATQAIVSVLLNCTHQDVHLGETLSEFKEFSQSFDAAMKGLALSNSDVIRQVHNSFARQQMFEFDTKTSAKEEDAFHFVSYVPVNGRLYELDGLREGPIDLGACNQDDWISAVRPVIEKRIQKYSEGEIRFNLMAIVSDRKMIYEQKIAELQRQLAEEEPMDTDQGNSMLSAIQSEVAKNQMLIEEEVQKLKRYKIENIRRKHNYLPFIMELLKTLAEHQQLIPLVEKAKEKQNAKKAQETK
How it was run: as §1

[8] = biological target: USP10 (UniProt Q14694)
How it was run: as §1

[9] = biological target: T6, USP15 (UniProt Q9Y4E8)
T6 sequence (whole entry): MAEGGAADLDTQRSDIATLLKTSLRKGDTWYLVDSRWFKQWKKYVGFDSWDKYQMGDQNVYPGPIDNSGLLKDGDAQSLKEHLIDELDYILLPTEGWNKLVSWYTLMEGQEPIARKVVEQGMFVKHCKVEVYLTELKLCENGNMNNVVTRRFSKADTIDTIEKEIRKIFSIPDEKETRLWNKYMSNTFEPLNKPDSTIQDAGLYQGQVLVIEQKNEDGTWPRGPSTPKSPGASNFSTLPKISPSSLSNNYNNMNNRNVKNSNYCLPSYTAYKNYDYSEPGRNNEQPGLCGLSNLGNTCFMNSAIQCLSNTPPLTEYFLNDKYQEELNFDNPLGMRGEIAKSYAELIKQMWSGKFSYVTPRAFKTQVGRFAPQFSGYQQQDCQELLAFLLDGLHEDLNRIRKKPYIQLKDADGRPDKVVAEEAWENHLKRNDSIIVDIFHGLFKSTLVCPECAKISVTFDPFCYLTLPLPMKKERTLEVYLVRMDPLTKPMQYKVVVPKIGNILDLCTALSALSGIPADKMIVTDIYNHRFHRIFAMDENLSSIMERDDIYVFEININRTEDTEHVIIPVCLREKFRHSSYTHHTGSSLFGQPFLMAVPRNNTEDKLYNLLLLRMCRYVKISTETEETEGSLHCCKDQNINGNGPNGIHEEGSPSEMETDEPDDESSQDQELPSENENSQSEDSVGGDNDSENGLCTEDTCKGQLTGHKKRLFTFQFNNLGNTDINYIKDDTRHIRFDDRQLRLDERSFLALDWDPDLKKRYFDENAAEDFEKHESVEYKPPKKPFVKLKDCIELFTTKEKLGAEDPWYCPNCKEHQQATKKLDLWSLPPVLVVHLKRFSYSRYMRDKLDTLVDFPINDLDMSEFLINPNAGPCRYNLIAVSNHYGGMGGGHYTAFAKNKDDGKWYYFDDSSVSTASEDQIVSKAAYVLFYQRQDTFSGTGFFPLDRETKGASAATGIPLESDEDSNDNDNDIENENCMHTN
How it was run: as §1

[10] = biological target: USP16 (UniProt Q9Y5T5)
How it was run: as §1

Measured: log2 ratio of Biotin-Ahx-Ub-VS probe labelling

UCHL1, sequence (P09936 whole entry, looked up): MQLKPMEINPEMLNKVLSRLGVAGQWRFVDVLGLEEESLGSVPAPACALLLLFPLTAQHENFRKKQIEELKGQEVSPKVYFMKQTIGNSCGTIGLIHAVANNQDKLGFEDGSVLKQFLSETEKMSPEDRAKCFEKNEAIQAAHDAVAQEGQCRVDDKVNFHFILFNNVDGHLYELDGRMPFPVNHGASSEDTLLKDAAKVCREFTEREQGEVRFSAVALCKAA
USP16, sequence (Q9Y5T5 whole entry, looked up): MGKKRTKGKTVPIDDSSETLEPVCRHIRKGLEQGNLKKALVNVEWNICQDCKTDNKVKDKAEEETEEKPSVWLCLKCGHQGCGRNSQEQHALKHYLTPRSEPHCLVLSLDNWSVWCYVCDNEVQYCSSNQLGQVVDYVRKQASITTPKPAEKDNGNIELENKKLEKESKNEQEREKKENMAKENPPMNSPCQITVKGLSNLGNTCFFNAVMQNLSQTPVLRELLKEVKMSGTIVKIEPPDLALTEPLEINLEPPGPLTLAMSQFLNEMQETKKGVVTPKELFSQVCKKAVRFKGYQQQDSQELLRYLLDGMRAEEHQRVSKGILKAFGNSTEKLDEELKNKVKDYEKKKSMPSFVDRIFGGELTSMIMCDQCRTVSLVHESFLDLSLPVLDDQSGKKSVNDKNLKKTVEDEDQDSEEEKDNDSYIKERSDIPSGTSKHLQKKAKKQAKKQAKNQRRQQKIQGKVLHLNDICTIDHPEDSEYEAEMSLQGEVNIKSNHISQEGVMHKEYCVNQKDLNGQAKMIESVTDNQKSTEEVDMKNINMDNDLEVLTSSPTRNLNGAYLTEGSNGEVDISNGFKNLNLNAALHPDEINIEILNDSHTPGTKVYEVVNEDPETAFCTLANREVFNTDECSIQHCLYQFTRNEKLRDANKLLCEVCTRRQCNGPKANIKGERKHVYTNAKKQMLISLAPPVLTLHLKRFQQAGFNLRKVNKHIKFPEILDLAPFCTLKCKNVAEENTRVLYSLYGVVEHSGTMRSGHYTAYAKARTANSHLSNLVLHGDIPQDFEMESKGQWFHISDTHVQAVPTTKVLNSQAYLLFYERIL
USP10, sequence (Q14694 whole entry): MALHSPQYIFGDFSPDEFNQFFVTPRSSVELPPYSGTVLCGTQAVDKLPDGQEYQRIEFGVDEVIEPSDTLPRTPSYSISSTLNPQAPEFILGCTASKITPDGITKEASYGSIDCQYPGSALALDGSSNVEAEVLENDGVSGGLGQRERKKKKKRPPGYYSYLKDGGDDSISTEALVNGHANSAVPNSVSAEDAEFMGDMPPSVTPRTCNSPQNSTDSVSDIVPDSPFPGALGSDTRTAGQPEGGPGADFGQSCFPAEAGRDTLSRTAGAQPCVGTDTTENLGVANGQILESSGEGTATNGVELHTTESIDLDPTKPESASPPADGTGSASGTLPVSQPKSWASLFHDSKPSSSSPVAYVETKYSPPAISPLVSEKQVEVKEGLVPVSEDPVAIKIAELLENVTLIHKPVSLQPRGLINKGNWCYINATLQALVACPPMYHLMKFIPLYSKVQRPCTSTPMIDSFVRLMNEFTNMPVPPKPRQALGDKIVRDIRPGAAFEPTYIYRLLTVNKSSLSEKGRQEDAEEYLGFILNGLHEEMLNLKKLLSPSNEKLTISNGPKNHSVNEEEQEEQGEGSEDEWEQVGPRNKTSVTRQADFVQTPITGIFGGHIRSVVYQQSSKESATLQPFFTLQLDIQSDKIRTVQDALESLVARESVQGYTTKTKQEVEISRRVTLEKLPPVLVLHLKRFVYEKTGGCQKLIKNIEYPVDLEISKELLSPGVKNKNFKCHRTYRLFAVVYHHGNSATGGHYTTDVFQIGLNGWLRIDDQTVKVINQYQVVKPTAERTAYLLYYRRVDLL

O=C(CCl)Nc1ccc(Cl)c(F)c1
active: [2] -1.15 | [5] -1.36
inactive: [1] -0.448 | [3] 0.0807 | [4] -0.221 | [6] -0.216 | [7] -0.398 | [8] -0.142 | [9] -0.331 | [10] 0.323
